# Data taken from PubChem BioAssay AID463173 (ICCB-Longwood Screening Facility, Harvard Medical School, 2010).
# In all, about 52,000 compounds went through this assay and about 4,300 (8.3%) were called active. This excerpt belongs to a sample that is enriched for actives. Unmarked numbers belong to inactive results. No stated cut-off is given here; in the data, active means survival mostly below about 52% (no sharp cut-off); inactive means mostly above about 56%.
# Tested on: DeltatarO mutant
# Test: S. aureus survival, RN4220 and DeltatarO strains – OD600, teichoic acid synthesis inhibitors, primary screen (AID 463173)
# Conditions: S. aureus RN4220 wild type/DeltatarO growth, OD600, 18 h, stronger effect = lower value, screened at 18.75 µg/mL (by protocol)
row,SMILES,survival
1,Cc1ccc(OC(=O)c2cc(-c3ccccc3)nc3ccc(C)cc23)cc1,49% (active)
2,CCOc1ccc(OCC)c(NS(=O)(=O)c2c(C(=O)N3CCCCCC3)c(C)n(C)c2C)c1,76%
3,COc1ccc(C(=O)N(Cc2ccco2)Cc2ccc(C)o2)cc1,71%
4,Cc1ccccc1CNC(=O)c1ccc2nc(C(C)C)oc2c1,83%
5,Cc1ccccc1Nc1sc(C(=O)c2ccccc2)c(N)c1S(C)(=O)=O,99%
6,COc1ccc(-c2nc3nc(C)cc(Nc4cccc(C(F)(F)F)c4)n3n2)cc1,63%
7,CCOc1ccc(-c2cc(CCCC(=O)NCCc3cc(OC)c(OC)c(OC)c3)no2)cc1,43% (active)
8,O=C(CN1CCC(N2CCCCC2)CC1)Nc1ccc2c(c1)OCCO2,96%
9,Cc1cccc(Cn2c(=O)n(Cc3ccc4c(c3)OCO4)c(=O)c3oc4ccccc4c32)c1,77%
10,COc1ccc(NCc2nc3ccccc3n2CCOc2ccccc2C)cc1,32% (active)
11,O=S(=O)(NCc1ccccc1Cl)c1ccc(-c2cnc(C3CC3)o2)cc1,101%
12,O=S(=O)(Nc1ccc2nc(-c3cccc(Cl)c3)oc2c1)c1ccccc1,52%
13,O=c1c2ccccc2nc2sc(Nc3cccc(C(F)(F)F)c3)nn12,86%
14,COC(=O)c1ccc(NC(=O)CSc2nc(=O)[nH]c3c2CCCC3)cc1,75%
15,O=C(C1CCCCC1)N(Cc1nc2sc3c(c2c(=O)[nH]1)CCCC3)Cc1cccs1,66%
16,Cc1ccc(NC(=O)[C@@H](c2ccccc2)N2Cc3ccccc3C2=O)cc1,71%
17,O=C(Nc1ccccc1)C1CCN(S(=O)(=O)c2ccc3c(c2)CCCN3C(=O)C2CCC2)CC1,95%
18,Cc1ccc(Cn2c(CCCNC(=O)c3ccco3)nc3ccccc32)cc1,77%
19,COc1ccc(N2CCN(C(=O)CNS(=O)(=O)c3ccc(Br)s3)CC2)cc1,32% (active)
20,CC(C)Sc1nc2sc3c(c2c(=O)n1-c1ccccc1)CCCC3,-3% (active)
21,O=C(Cc1cccc([N+](=O)[O-])c1)NCc1nc2cccnc2n1Cc1ccc(F)cc1,118%
22,COC(=O)c1c(NC(=O)CCCOc2ccc(C(C)(C)C)cc2)sc2c1C(C(=O)OC)CC2 (stereo not given),3% (active)
23,COC(=O)c1cn(C(C)C(=O)NCc2ccco2)c2ccccc12 (stereo not given),91%

row,SMILES,survival
1,Cc1ccc(C)c(OCc2nc3ccccc3n2C)c1,59%
2,O=C(Nc1ccccc1)N(Cc1ccc(F)cc1)c1ccccn1,56%
3,COc1ccc2c(c1)c1c(c(=O)n(-c3ccc(F)c(Cl)c3)c(=O)n1CC(N)=O)n2C,96%
4,N#CC1=C(N)Oc2c(c(=O)oc3ccccc23)C1,31% (active)
5,CCSc1nnc(NC(=O)c2cc(=O)c3cc(C)c(C)cc3o2)s1,44% (active)
6,O=c1c2cccnc2n(Cc2cccc(F)c2)c(=O)n1Cc1ccccc1Cl,91%
7,N#CC(=C1CCN(Cc2ccccc2)CC1)c1ccccc1,85%
8,O=C(Cc1ccccc1)N=Nc1c(O)[nH]c2ccccc12,91%
9,COc1ccc(N2CCN(C(=O)Nc3ccccc3Cl)CC2)cc1,167%
10,Cc1cc(S(=O)(=O)Nc2ccc(O)c(Sc3nc4ccccc4s3)c2)ccc1Cl,-1% (active)
11,Cc1ccc(C)c(N/C=C(\C#N)c2nc3ccccc3o2)c1,95%
12,COc1cc(OC)c(C(=O)NCc2nc(-c3ccccc3)no2)cc1OC,41% (active)
13,O=C(C1CCN(S(=O)(=O)c2ccc(Br)s2)CC1)N1CCN(c2ccc(F)cc2)CC1,87%
14,O=C(NCCCc1ccccc1)C1CCN(C(=O)N2CCOc3ccc(Cl)cc32)CC1,46% (active)
15,COc1ccc(CNC(=O)c2ccc(NC(=O)N3CCSc4ncccc43)cc2)c(OC)c1,81%
16,COc1ccc(NC(=O)Cn2c(=O)n(-c3ccc(OC)cc3)c(=O)c3ccc(C(=O)NCc4ccc(C)cc4)cc32)cc1,77%
17,CCC(NC(=O)Nc1cc(OC)ccc1OC)c1c(-n2cccc2)sc2c1CCN(CC)C2 (stereo not given),88%
18,O=CN1CCN(C(=O)c2ccc(F)cc2)CC1,78%
19,Cc1ccc2c(c1)nnn2C1CCN(CC(=O)N(c2ccccc2)c2ccccc2)CC1,98%
20,OCCN(CCO)c1ncnc2c1cnn2-c1ccc(F)cc1,6% (active)
21,CC(C)(C)c1ccc(OCC(=O)N2CCC(c3nc4ccccc4s3)CC2)cc1,84%
22,CC(=O)Nc1nonc1-c1nnc(SCC(=O)Nc2ccc(C)c(Cl)c2)n1C,60% (active)
23,CCCSCCCNC(=O)CN1C(=O)COc2ccc(S(=O)(=O)N3CCCCCC3)cc21,62% (active)

row,SMILES,survival
1,Cc1nc(-c2ccc(S(=O)(=O)Nc3ccc(OC(F)(F)F)cc3)cc2)co1,78%
2,Cc1oc(-c2ccccc2F)nc1CS(=O)(=O)CC(=O)N1CCN(c2cccc(C(F)(F)F)c2)CC1,78%
3,COc1cc(OC)c(NC(=O)NCCn2nnc3cc(S(=O)(=O)N(C)C)ccc32)cc1Cl,88%
4,COc1ccc(S(=O)(=O)NNC(N)=S)cc1,100%
5,COc1cc(NC(=O)c2cc(-c3ccc4c(c3)OCO4)on2)cc(OC)c1OC,115%
6,CCC(=O)N(Cc1nc2ccccc2c(=O)[nH]1)Cc1ccccc1OC,90%
7,COc1ccc(S(=O)(=O)c2cnc3ccc(Cl)cc3c2N2CCCCC2C)cc1 (stereo not given),134%
8,CCN(CC)c1ncnc(Cl)c1Cc1ccc(OC)cc1,105%
9,C=CCn1c(=O)/c(=C2/Sc3ccccc3N2CC)s/c1=C1/C(=O)NN=C1C,89%
10,Cc1cccc(C(=O)NCC(c2ccc3c(c2)OCO3)N2CCOCC2)c1 (stereo not given),73%
11,CCOC(=O)c1c(C)oc2nc(C)nc(NCc3ccccc3OCC)c12,102%
12,Cc1ccc(C(=O)NCCC(C)C)cc1NC(=O)c1nsc2ccccc12,73%
13,COc1ccc(NC(=O)C(CC(C)C)NS(=O)(=O)c2ccc3c(c2)oc(=O)n3C)cc1Cl (stereo not given),127%
14,CCOC(=O)c1cc(C(=O)OCC)c(=S)[nH]c1O,98%
15,CCC(C(=O)NCc1ccccc1)n1nc(C)c2sc3ccccc3c2c1=O (stereo not given),70%
16,CC(C)COc1cccc(C(=O)Nc2ccc(-c3nc4ncccc4o3)cc2)c1,65%
17,Cc1ccccc1CNC(=O)CCCn1c(=O)c2cccn2c2ccccc21,68%
18,CCOC(=O)c1ccc(NC(=O)c2nc(SC(C)C)ncc2Cl)cc1,107%
19,CCOC(=O)c1ccc(CN(Cc2ccccc2)S(=O)(=O)c2ccc(Cl)cc2)cc1,32% (active)
20,Cc1ccc(C)c(S(=O)(=O)c2nnn3c2nc(N2CCCCC2)c2sccc23)c1,60%
21,Fc1ccc(Nc2c(-c3ccco3)nc3ccccn23)cc1,53%
22,CC(C)NC(=O)c1cnn2c(C(F)F)cc(-c3ccccc3)nc12,92%
23,CCNC(=O)CC1C(=O)N(c2ccc(C)cc2)C(=O)N1CCC(C)C (stereo not given),91%

row,SMILES,survival
1,NNC1=NC2CS(=O)(=O)CC2S1 (stereo not given),56%
2,O=C(NC1CCCCC1)NC1CCN(Cc2nnnn2Cc2ccc(F)cc2)CC1,88%
3,Cc1cc(C)n(-c2nc(C)c(C)c(=O)n2CC(=O)Nc2cccc([N+](=O)[O-])c2)n1,52% (active)
4,CCOC(=O)c1cnc2ccc(OC)cc2c1Nc1ccc(OCc2ccccc2Cl)cc1,8% (active)
5,Cc1cc(-n2c(C)nc3ccccc3c2=O)ccc1NC(=O)c1ccccc1[N+](=O)[O-],69%
6,Cc1ccc(C)c(CSC2=NC(C)(C)Nc3ccccc32)c1,80%
7,CCc1nnc(NC(=O)CSc2nc3c([nH]c4ccccc43)c(=O)n2-c2ccc(F)cc2)s1,84%
8,CC1Cc2cc(C(=O)NC3CCCCC3)ccc2O1 (stereo not given),71%
9,CCOc1ccc(NC(=O)Cc2coc3ccc(C)cc23)cc1,106%
10,OCCn1nnnc1-c1ccccc1,85%
11,COc1ccc(C(=O)CSc2nc3cc(C(=O)NC4CCCC4)ccc3c(=O)n2CC2CCCO2)cc1 (stereo not given),95%
12,Cc1cccc(C(=O)OCc2cc(=O)n3ccsc3n2)c1,84%
13,COc1ccccc1CNC(=O)COCc1cc(-c2ccc3c(c2)OCO3)on1,25% (active)
14,Cc1ccc(Cc2nc3ccccc3nc2SCC(=O)NCCC(C)C)cc1,112%
15,COc1ccc2c(c1)c1c(c(=O)n(CCc3ccccc3)c(=O)n1Cc1cccc(C)c1)n2C,70%
16,O=C(O)c1ccc(/C=N/n2cnnc2)cc1,111%
17,CCOC(=O)c1c(NC(=O)c2ccc(S(=O)(=O)N(CCOC)CCOC)cc2)sc2c1CC(C)(C)NC2(C)C,78%
18,O=C(Nc1nnc(S(=O)(=O)N2CCCc3ccccc32)s1)c1cccc(Cl)c1,3% (active)
19,CCOC(=O)c1cc(C)n(CC2CCC(C(=O)Nc3ccc(C)cc3)CC2)c1C (stereo not given),98%
20,Cc1cc(N2CCN(c3ccc(F)cc3)CC2)n2nc(-c3ccc(Cl)cc3)nc2n1,49%
21,Cc1ccc(Nc2c(-c3ccc(N4CCOCC4)cc3)nc3c(C)cccn23)cc1,56%
